We go through 23 molecules from PubChem BioAssay (Tox21).

Assay [1] is described as follows: qHTS assay to identify aromatase inhibitors - cell viability counter screen (AID 743084).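 Further: cells stimulated with testosterone during compound exposure; nearly all actives have a fitted effect of over 55% in size.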 Further: potency means the concentration at half of the fitted maximal effect.
The nature of assay [2]: qHTS assay to identify small molecule that activate the aryl hydrocarbon receptor (AhR) signaling pathway - cell viability counter screen (AID 743086). Further: nearly all actives have a fitted effect of over 45% in size. Further: potency means the concentration at half of the fitted maximal effect. Summed up:
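Cytotoxicity counter screen: CellTiter-Fluor signal (30 min, 37 C) in 4000 HepG2 cells/well carrying the DRE-luciferase reporter, following 24 h compound exposure at 37 C.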

In assay [3] the target is Peroxisome proliferator-activated receptor gamma (Homo sapiens) (UniProt P37231). The assay is described as follows: qHTS assay to identify small molecule agonists of the peroxisome proliferator-activated receptor gamma (PPARg) signaling pathway (AID 743094; active means well fitted activation curve with a large enough effect in the signal ratio in the repeat runs, not every such curve was filed as active; the % refers to the signal ratio). Summed up:
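HEK293H PPARg-bla cells, 5 h settle at 37C/5% CO2; compound (DMSO) 17 h, 37C; B/G FRET substrate 1 h RT; fluorescence intensity read-out. qHTS format.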

Assay [4] is described as follows: qHTS assay to identify small molecule phospholipidosis (PLD) inducers (AID 1259344; active means well fitted curve in the direction sought with a large enough effect; an effect the other way counts as inactive or inconclusive). Summed up:
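Accumulated phospholipid, stained red by LipidTOX during 24 h compound treatment of HepG2 cells at 37 C, is quantified from images as pit number and intensity, normalised per cell using Hoechst-stained nuclei.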

The target of assay [5] is Nuclear receptor subfamily 1 group I member 2 (Rattus norvegicus) (UniProt Q9R1A7). Description: Rat pregnane X receptor (rPXR) activation by small molecules, qHTS assay (AID 1346983). Further: nearly all actives have a fitted effect of over 20% in size. Further: potency means the concentration at half of the fitted maximal effect. The note with it: rPXR luciferase reporter cells, One-Glo luminescence, 24 h; max activation: active compounds read high. Summed up:
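Luminescent readout (One-Glo luciferase, 30 min room temperature) followed 24 hr compound treatment at 37 C of rPXR cells plated 2,000 per well and preincubated 5hr; qHTS format with compounds delivered in DMSO.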

The target in assay [6] is Nuclear receptor subfamily 1 group I member 2 (Homo sapiens) (UniProt O75469). Description: CYP3A4 induction through human pregnane X receptor (PXR) by small molecules, qHTS assay (AID 1346984). Further: nearly all actives have a fitted effect of over 40% in size. A digest of the protocol:
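HepG2-derived DPX-2 line carrying PXR plus a CYP3A4-promoter luciferase reporter; cells plated 5 hr, compound-exposed 24 hr at 37C. CYP3A4 activity probed with 3uM (final) Luciferin-IPA for 3hr, then luciferase read after One-Glo.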

Assay [7] shares this target. The assay is described as follows: Human pregnane X receptor (PXR) activation by small molecules, qHTS assay (AID 1346985). Further: nearly all actives have a fitted effect of over 40% in size. A digest of the protocol: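 DPX-2 cells (HepG2 co-transfected with a PXR response element and a CYP3A4-promoter luciferase construct) were seeded at 2,000 per well, rested 5 hr at 37C, then exposed to DMSO-dissolved compounds for 24 hr. Activation was read as luciferase luminescence.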

The target in assay [8] is Aryl hydrocarbon receptor (Homo sapiens) (UniProt P35869). Description: qHTS assay to identify small molecule that activate the aryl hydrocarbon receptor (AhR) signaling pathway (AID 743085). Further: nearly all actives have a fitted effect of over 15% in size. Further: potency means the concentration at half of the fitted maximal effect.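 On activation: HG2L7.5c1 human HepG2 liver cells with stably integrated DRE-driven firefly reporter; series mostly up to about 70 µM.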 Summed up:
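Steps: seed HepG2-AhR-luc cells; allow 5 h at 37C; pin-transfer test compound or vehicle; incubate 24 h at 37C; add viability dye (30 min, 37C) and read fluorescence; add luciferase substrate (30 min, RT) and read luminescence.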

Inconclusive results are not listed. Unmarked numbers belong to inactive results. Activity calls are given as the source filed them. Unless noted, the call rests on the fitted dose curve; in most records, active means well fitted curve in the direction sought with a large enough effect in the repeat runs; inconclusive means weak or mixed curves; inactive means no such curve, though single readings can be large; an effect the other way counts as inactive or inconclusive. Non-standard residues stand in square brackets, D forms with d. Residues, ends and D or L forms follow the SMILES beside them. pGlu = O=C1CC[C@@H](C(=O)O)N1
On the % scale 0 is the no-effect control and ±100 the full control effect.

Nuclear receptor subfamily 1 group I member 2 (Rattus norvegicus), sequence (Q9R1A7 whole entry, looked up): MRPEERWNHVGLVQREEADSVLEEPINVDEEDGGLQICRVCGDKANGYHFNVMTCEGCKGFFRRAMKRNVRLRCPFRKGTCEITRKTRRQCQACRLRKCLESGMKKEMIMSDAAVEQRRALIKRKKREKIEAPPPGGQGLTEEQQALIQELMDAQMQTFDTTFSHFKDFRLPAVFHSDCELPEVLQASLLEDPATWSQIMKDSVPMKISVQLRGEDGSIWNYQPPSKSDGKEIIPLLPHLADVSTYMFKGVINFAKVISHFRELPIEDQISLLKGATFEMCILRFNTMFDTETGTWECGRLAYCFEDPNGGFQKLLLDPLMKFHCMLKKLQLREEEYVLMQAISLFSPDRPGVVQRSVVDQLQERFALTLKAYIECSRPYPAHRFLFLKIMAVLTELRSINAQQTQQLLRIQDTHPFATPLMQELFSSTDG
Aryl hydrocarbon receptor (Homo sapiens), sequence (P35869 whole entry, looked up): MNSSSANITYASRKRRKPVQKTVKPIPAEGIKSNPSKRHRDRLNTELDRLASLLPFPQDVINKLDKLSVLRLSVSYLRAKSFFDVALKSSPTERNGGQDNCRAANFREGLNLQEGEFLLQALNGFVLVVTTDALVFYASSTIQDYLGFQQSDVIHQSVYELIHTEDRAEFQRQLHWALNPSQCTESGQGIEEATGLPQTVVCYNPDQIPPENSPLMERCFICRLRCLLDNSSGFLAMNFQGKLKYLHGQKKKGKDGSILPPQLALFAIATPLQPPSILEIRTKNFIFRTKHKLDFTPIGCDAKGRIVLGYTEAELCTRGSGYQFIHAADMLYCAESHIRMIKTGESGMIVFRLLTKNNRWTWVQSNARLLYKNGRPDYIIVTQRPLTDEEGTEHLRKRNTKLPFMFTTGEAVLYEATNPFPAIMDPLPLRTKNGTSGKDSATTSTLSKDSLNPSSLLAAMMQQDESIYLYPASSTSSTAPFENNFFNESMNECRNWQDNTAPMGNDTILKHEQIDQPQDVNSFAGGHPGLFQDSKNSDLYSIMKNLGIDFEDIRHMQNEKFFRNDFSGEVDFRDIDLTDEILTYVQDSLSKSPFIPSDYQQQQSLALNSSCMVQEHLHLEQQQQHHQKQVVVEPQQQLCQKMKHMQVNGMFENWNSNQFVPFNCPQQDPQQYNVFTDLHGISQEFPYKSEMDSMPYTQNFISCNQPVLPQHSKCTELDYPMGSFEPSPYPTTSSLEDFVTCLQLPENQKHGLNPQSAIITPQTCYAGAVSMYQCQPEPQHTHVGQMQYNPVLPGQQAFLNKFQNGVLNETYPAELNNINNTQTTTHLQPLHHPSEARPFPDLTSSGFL
Peroxisome proliferator-activated receptor gamma (Homo sapiens), sequence (P37231 whole entry, looked up): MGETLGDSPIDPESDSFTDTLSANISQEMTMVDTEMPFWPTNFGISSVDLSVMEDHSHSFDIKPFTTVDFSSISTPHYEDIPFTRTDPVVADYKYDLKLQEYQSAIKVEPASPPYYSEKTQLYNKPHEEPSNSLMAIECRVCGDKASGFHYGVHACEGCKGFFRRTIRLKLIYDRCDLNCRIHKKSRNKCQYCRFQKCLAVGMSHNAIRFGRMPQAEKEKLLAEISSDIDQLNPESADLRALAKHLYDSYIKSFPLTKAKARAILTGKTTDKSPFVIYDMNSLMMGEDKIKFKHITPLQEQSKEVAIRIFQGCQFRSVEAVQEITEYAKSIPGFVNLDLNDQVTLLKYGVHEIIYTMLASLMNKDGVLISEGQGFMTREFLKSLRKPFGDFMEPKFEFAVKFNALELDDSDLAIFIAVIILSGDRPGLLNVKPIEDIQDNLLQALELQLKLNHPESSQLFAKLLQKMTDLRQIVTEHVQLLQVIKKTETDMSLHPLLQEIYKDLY

As to `O=S(=O)(O)c1cc(O)c2c(N=Nc3ccc(Nc4ccccc4)c4c(S(=O)(=O)O)cccc34)cc(S(=O)(=O)O)cc2c1`, the Potency in assay [1] is 16.8 µM (active); in assay [2] it was 11.9 µM (active). Besides, the Potency result in assay [3], in assay [4], in assay [6] and in assay [7] was “inactive” throughout. The max activation in assay [5] was -12%.

For the molecule `NCc1ccccc1CC(=O)N[C@@H]1C(=O)N2C(C(=O)O)=C(CSc3nnnn3CC(=O)O)CS[C@H]12`, the Potency entry in assay [1], in assay [2], in assay [3], in assay [4], in assay [6] and in assay [7] was “inactive” each time. Moreover, the max activation in assay [5] was -0.103%.

`C=CC1=C(C)C2=CC3=NC(=C(CC(=O)[O-])C4=NC(=C(C)C4=C([O-])[O-])C=c4[n-]c(c(C)c4CC)=CC1=N2)C(CCC(=O)[O-])C3C.[Cu+2].[Na+].[Na+].[Na+]` (stereo unspecified): the Potency in assay [1] and in assay [2] was 23.7 µM (active) each time. The Potency entry in assay [3], in assay [4], in assay [6] and in assay [7] was “inactive” throughout. In assay [5], the max activation is -0.69%.

With `C/C1=C2N=C(/C=C3N=C(/C(C)=C4\[N-][C@@](C)([C@@H]5N=C1[C@](C)(CCC(=O)NCC(C)OP(=O)(O)O[C@H]1[C@@H](O)[C@@H](n6cnc7cc(C)c(C)cc76)O[C@@H]1CO)[C@H]5CC(N)=O)[C@@](C)(CC(N)=O)[C@@H]4CCC(N)=O)[C@@](C)(CC(N)=O)[C@@H]\3CCC(N)=O)C(C)(C)[C@@H]/2CCC(N)=O.CC(=O)O.[Co]` (stereo partly specified), the Potency in assay [1] is 23.7 µM (active). Also, the Potency entry in assay [8], in assay [3], in assay [4], in assay [6] and in assay [7] was “inactive” each time. The max activation in assay [5] is -15.5%.

In the case of `CC(C)(C)NCC(O)CSc1nc(-c2ccc(C(N)=O)s2)cs1` (stereo unspecified), the Potency entry in assay [1], in assay [2], in assay [3], in assay [4], in assay [6] and in assay [7] was “inactive” in each case. Besides, in assay [5], the max activation was -4.09%.

As for `CC[C@@]1(O)C[C@H](O[C@H]2C[C@H](N(C)C)[C@H](O[C@H]3C[C@H](O)[C@H](O[C@H]4CCC(=O)[C@H](C)O4)[C@H](C)O3)[C@H](C)O2)c2c(cc3c(c2O)C(=O)c2c(O)cccc2C3=O)[C@H]1C(=O)OC`, the Potency is 26.6 µM (active) in assay [1] and 0.668 µM (active) in assay [2]. For the same molecule, the Potency result in assay [4], in assay [6] and in assay [7] was “inactive” in each case. The max activation in assay [5] was -18.5%.

With `C[N+]1(C)[C@@H]2CC(OC(=O)C(O)(c3cccs3)c3cccs3)C[C@H]1[C@@H]1O[C@@H]12` (stereo partly specified), the Potency entry in assay [1], in assay [8], in assay [3], in assay [4], in assay [6] and in assay [7] was “inactive” in each case. The max activation in assay [5] was -1.38%.

Take `O=C(O)CN(CC(=O)O)CC1=CC2C(=CC1=O)Oc1cc(O)c(CN(CC(=O)O)CC(=O)O)cc1C21OC(=O)c2ccccc21` (stereo unspecified): the Potency result in assay [8], in assay [4], in assay [6] and in assay [7] was “inactive” in each case. In addition, in assay [5], the max activation was 0.33%.

For `O=[N+]([O-])O[C@@H]1CO[C@H]2[C@@H]1OC[C@@H]2O`, the Potency result in assay [1], in assay [2], in assay [3], in assay [4], in assay [6] and in assay [7] was “inactive” each time. For the same molecule, in assay [5], the max activation was -3.54%.

`O=C(O)CCC/C=C\C[C@@H]1[C@@H](/C=C/[C@@H](O)COc2cccc(C(F)(F)F)c2)[C@H](O)C[C@@H]1O`: the Potency entry in assay [1], in assay [2], in assay [3], in assay [4], in assay [6] and in assay [7] was “inactive” throughout. In addition, in assay [5], the max activation was -3.83%.

Turning to `C=C1CC[C@H](O)CC1=C/C=C1\CCC[C@]2(C)[C@@H]([C@H](C)CCCC(C)(C)O)CC[C@@H]12`, the Potency entry in assay [1], in assay [2], in assay [4], in assay [6] and in assay [7] was “inactive” throughout. In addition, the max activation in assay [5] was -20.1%.

For the molecule `CCC(Cc1c(I)cc(I)c(O)c1I)C(=O)O` (stereo unspecified), the Potency entry in assay [1], in assay [2], in assay [4], in assay [6] and in assay [7] was “inactive” in each case. Moreover, in assay [5], the max activation was -2.63%.

Consider `c1ccc2cc(C3=NCCN3)ccc2c1`, for which the Potency entry in assay [1], in assay [2], in assay [3], in assay [4], in assay [6] and in assay [7] was “inactive” in each case. Moreover, the max activation in assay [5] was -0.34%.

For the molecule `CC[C@H](C)[C@H](NC(=O)[C@H](Cc1ccccc1)NC(=O)[C@H](C)NC(=O)[C@H](CC(=O)O)NC(=O)[C@H](CCCCN)NC(=O)[C@H](CO)NC(=O)[C@@H]1CCCN1C(=O)[C@@H]1CCC(=O)N1)C(=O)NCC(=O)N[C@@H](CC(C)C)C(=O)N[C@@H](CCSC)C(N)=O` ([pGlu]PSKDAFIGLM-NH2), the Potency entry in assay [1], in assay [2], in assay [3], in assay [4], in assay [6] and in assay [7] was “inactive” throughout. Moreover, the max activation in assay [5] was -3.14%.

With `CCCCCCCCCCCCCCCCOCCOCCOCCOCCOCCOCCOCCOCCOCCOCCOCCOCCOCCOCCOCCOCCOCCOCCOCCOCCO`, the Potency result in assay [8], in assay [4], in assay [6] and in assay [7] was “inactive” in each case. The max activation in assay [5] was -15.6%.

Regarding `O=C(O)c1cc(O)c2c(c1)[O][Bi][O]2`, the Potency entry in assay [1], in assay [2], in assay [3], in assay [4], in assay [6] and in assay [7] was “inactive” throughout. Further, in assay [5], the max activation was -0.194%.

On to `CCOc1ccc(N=Nc2ccc(N)cc2N)cc1`, for which the Potency in assay [1] is 21.1 µM (active); in assay [8] it was 0.944 µM (active); in assay [5], 3.16 µM (active). In addition, the Potency entry in assay [3], in assay [4], in assay [6] and in assay [7] was “inactive” each time.

For `O=C(CCCCCCCCCCCCC1CCCC1)Nc1ccc(S(=O)(=O)c2ccc(NC(=O)CCCCCCCCCCCCC3CCCC3)cc2)cc1`, the Potency result in assay [1], in assay [2], in assay [3], in assay [4], in assay [6] and in assay [7] was “inactive” each time. Besides, the max activation in assay [5] is -2.51%.

For the molecule `C[Se]CCC(N)C(=O)O` (stereo unspecified), the Potency entry in assay [1], in assay [2], in assay [3], in assay [4], in assay [6] and in assay [7] was “inactive” in each case. Further, the max activation in assay [5] is -0.898%.

On to `Cc1cc(C(=O)NNCc2ccccc2)no1`, for which the Potency entry in assay [1], in assay [2], in assay [3], in assay [4], in assay [6] and in assay [7] was “inactive” throughout. Moreover, the max activation in assay [5] was -1.39%.

With `O=C(OC1C[C@@H]2CC3C[C@H](C1)N2CC3=O)c1c[nH]c2ccccc12` (stereo partly specified), the Potency result in assay [1], in assay [3], in assay [4], in assay [6] and in assay [7] was “inactive” each time. The max activation in assay [5] was 6.05%.

For the molecule `COc1ccc(C2(C#N)CCC(C(=O)O)CC2)cc1OC1CCCC1` (stereo unspecified), the Potency result in assay [1], in assay [2], in assay [4], in assay [6] and in assay [7] was “inactive” each time. In addition, the max activation in assay [5] is -0.133%.

For the molecule `CCCC1C(=O)N2C(N(C)C)=Nc3ccc(C)cc3N2C1=O` (stereo unspecified), the Potency result in assay [1], in assay [2], in assay [4], in assay [6] and in assay [7] was “inactive” throughout. Moreover, the max activation in assay [5] is 5.29%.
